Inconclusive results are not listed. A number with no mark means an inactive call. Calls of active or inactive are those of the source. The call rests on the fitted dose curve.
Test: p53 small molecule agonists, cell-based qHTS assay with human liver microsomes: qHTS cell viability counter screen (AID 1963579); further: nearly all actives have a fitted effect of over 45% in size
Conditions: p53RE-bla HCT-116 viability, ATP luminescence, 16 h, HLM; series mostly up to 66 µM; activity change, negative = cytotoxicity: at the top concentration
Method in brief: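 Cells carrying the p53 response-element beta-lactamase reporter are treated for 16 h at 37 C with test compounds in the presence of human liver microsomes and NADPH (both 0.5 mg/mL final); ATP-based CellTiter-Glo luminescence then reports viability.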
On the % scale 0 is the no-effect control and ±100 the full control effect; potency means the concentration at half of the fitted maximal effect.

SMILES | activity change, negative = cytotoxicity | Potency
CCC(=O)Oc1ccc2c(c1)CC[C@@H]1[C@@H]2CC[C@@]2(C)[C@H]1C[C@@H](OC(=O)CC)[C@@H]2OC(=O)CC | 0.0263% [at 30.3 µM] | –
C[C@H](O)C(=O)Nc1c(I)c(C(=O)NC(CO)CO)c(I)c(C(=O)NC(CO)CO)c1I | -2.02% [at 30.3 µM] | –
CC1(C)CCC(C)(C)c2cc(NC(=O)c3ccc(C(=O)O)cc3)ccc21 | 10.8% [at 30.3 µM] | –
O=C=NCc1cccc(CN=C=O)c1 | 2.85% [at 13.5 µM] | –
CCCCC(=O)O[C@]1(C(=O)CO)CC[C@H]2[C@@H]3CCC4=CC(=O)CC[C@]4(C)[C@H]3[C@@H](O)C[C@@]21C | -1.95% [at 30.3 µM] | –
CC[C@H](NC(C)C)[C@H](O)c1ccc(O)c2[nH]c(=O)ccc12 | 2.49% [at 30.3 µM] | –
O=[N+]([O-])c1ccc(CO)cc1 | -3% | –
CCN(CC)c1ccc(C=O)cc1 | 0.262% | –
O=c1[nH]c(=O)n([C@H]2O[C@H](CO)[C@@H](O)[C@@H]2O)cc1/C=C\Br | -7.65% [at 30.3 µM] | –
O=C(O)c1cc(O)c2c(c1)C(=O)c1cccc(O)c1C2=O | 0.081% | –
CC(=O)Nc1ccc(N)cc1 | 2.54% | –
Nc1ccccc1O | – | 28.5 µM (active)
CCCCCCCCCC=O | -6.8% | –
CN1CCN(c2c(F)cc3c(=O)c(C(=O)O)cn4c3c2OCN4C)CC1 | -4.82% [at 13.5 µM] | –
COc1ccc2sc(C(=O)Nc3nnn[nH]3)c(OC(C)C)c2c1 | -14.5% | –

From PubChem BioAssay (Tox21)
